# Experimental data published in PubChem BioAssay.
# Values joined by “and” are separate entries in the source; they are usually repeats but may differ in a detail not shown here. Equal values may be shown once. Active and inactive are the calls of the source.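 How the source made its calls, unless noted: active means normalized viability below 100% at a tested concentration; inactive means the rest.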
# What was measured:
# [1] = tested on: Aerobactin synthetase IucA (Klebsiella pneumoniae); assay: IucA aerobactin synthetase inhibitors, biochemical, Tocris library, absorbance (AID 1345561; call rule not given here;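 further: 100% = enzyme without compound and 0% = no enzyme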); settings: purified IucA enzyme assay, absorbance (OD) read-out; stronger effect = lower value;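 tested at 8 µM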
# [2] = sensitizers of A549 cells to miR-34 induction, primary screen, imaging, A549 dox-inducible miR-34, nuclei and caspase counts (AID 1347080;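 active means compounds whose cell count with miR-34 switched on is under 0.7 times the count with it off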); settings: A549 miR-34 inducible, Hoechst nuclei count, 48 h
# [3] = survival rescue of mitochondrial mutant cells in low glucose, primary screen, MELAS cybrids, Rieske KO mouse fibroblasts, CellTiter-Glo (AID 1508586;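 active means mean z-score across replicates of 1.96 or higher in either the MELAS or the Rieske mutant cell line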;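 further: z relative to plate mean and SD of compound and empty wells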)
# [4] = viability rescue of complex I mutant cybrids, primary screen, cell-based, galactose medium, ATP luminescence (AID 1645843;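 active means z-score of at least 1.8 in each of two replicates, scored against plate mean and spread of sample wells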;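 further: positive z means more ATP and so rescue of galactose-driven cybrid death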); settings: complex I mutant cybrid cells, 72 h, stronger effect = higher value
# [5] = modifiers of HSF1 nuclear foci, imaging, Selleck Cancer Library (AID 1347162; in the data active means plate-normalised HSF1 focus index below about 0.46); settings: human cells, at 10 µM; SSMD: measured here: HSF1 foci SSMD mean; cell count: measured here: cell number; plate-normalised HSF1 focus index: stronger effect = lower value
# [6] = ovarian cancer cell viability with rucaparib, profiling panel, oncology-focused library, rucaparib conditional (AID 1508598); settings: patient-derived ovarian cancer cells, CellTiter-Glo viability, 144 h, stronger effect = lower value
# [7] = stronger effect = lower value, cell number ratio, induced over uninduced
# [8] = measured here: relative caspase fold change +Dox/-Dox
# [9] = measured here: total cells with miR-34 induction, stronger effect = lower value
# [10] = measured here: total cells without miR-34 induction
# [11] = MELAS cybrid survival, CellTiter-Glo 48 h, stronger effect = higher value
# [12] = Rieske KO mouse fibroblast survival, CellTiter-Glo 72 h
smiles,measurement,setting,value
COc1ccccc1N1CCN(CCN2C(=O)CC3(CCCC3)CC2=O)CC1,remaining activity,[1],96.2% (inactive)
same,fold change,[2]; [7],1.01 (inactive) and 0.904 (inactive) and 0.921 (inactive)
same,fold change,[2]; [8],1.78 and 0.65 and 0.553
same,cell count,[2]; [9],10300 and 7050 and 8240
same,cell count,[2]; [10],10200 and 7800 and 8940
same,z-score,[3]; [11],-0.152 (inactive)
same,z-score,[3]; [12],-0.237
same,z-score,[4],-0.235 (inactive) and -0.615 (inactive)
Cn1cc(C2=C(c3ccc(Cl)cc3Cl)C(=O)NC2=O)c2ccccc21,remaining activity,[1],92.7% (inactive)
same,fold change,[2]; [7],0.99 (inactive) and 0.96 (inactive) and 1.01 (inactive)
same,fold change,[2]; [8],1.07 and 0.76 and 0.707
same,cell count,[2]; [9],4090 and 5760 and 2500
same,cell count,[2]; [10],4130 and 6000 and 2470
same,SSMD,[5],1.42
same,cell count,[5],7820
same,plate-normalised HSF1 focus index,[5],1.09 (inactive)
same,z-score,[3]; [11],-0.394 (inactive)
same,z-score,[3]; [12],0.82
same,viability,"[6]; at 0.000305 µM, OCI-C5x cells, with rucaparib 10 µM, 100% = cells with rucaparib alone",106% (inactive)
same,viability,"[6]; at 0.000305 µM, OCI-C5x cells, without rucaparib",117% (inactive)
same,viability,"[6]; at 0.000305 µM, OCI-P5x cells, with rucaparib 20 µM, 100% = cells with rucaparib alone",102% (inactive)
same,viability,"[6]; at 0.000305 µM, OCI-P5x cells, without rucaparib",103% (inactive)
same,viability,"[6]; at 0.00122 µM, OCI-C5x cells, with rucaparib 10 µM, 100% = cells with rucaparib alone",122% (inactive)
same,viability,"[6]; at 0.00122 µM, OCI-C5x cells, without rucaparib",119% (inactive)
same,viability,"[6]; at 0.00122 µM, OCI-P5x cells, with rucaparib 20 µM, 100% = cells with rucaparib alone",107% (inactive)
same,viability,"[6]; at 0.00122 µM, OCI-P5x cells, without rucaparib",89.9% (active)
same,viability,"[6]; at 0.00488 µM, OCI-C5x cells, with rucaparib 10 µM, 100% = cells with rucaparib alone",117% (inactive)
same,viability,"[6]; at 0.00488 µM, OCI-C5x cells, without rucaparib",114% (inactive)
same,viability,"[6]; at 0.00488 µM, OCI-P5x cells, with rucaparib 20 µM, 100% = cells with rucaparib alone",105% (inactive)
same,viability,"[6]; at 0.00488 µM, OCI-P5x cells, without rucaparib",91.8% (active)
same,viability,"[6]; at 0.0195 µM, OCI-C5x cells, with rucaparib 10 µM, 100% = cells with rucaparib alone",125% (inactive)
same,viability,"[6]; at 0.0195 µM, OCI-C5x cells, without rucaparib",111% (inactive)
same,viability,"[6]; at 0.0195 µM, OCI-P5x cells, with rucaparib 20 µM, 100% = cells with rucaparib alone",98.3% (active)
same,viability,"[6]; at 0.0195 µM, OCI-P5x cells, without rucaparib",89.5% (active)
same,viability,"[6]; at 0.0781 µM, OCI-C5x cells, with rucaparib 10 µM, 100% = cells with rucaparib alone",110% (inactive)
same,viability,"[6]; at 0.0781 µM, OCI-C5x cells, without rucaparib",112% (inactive)
same,viability,"[6]; at 0.0781 µM, OCI-P5x cells, with rucaparib 20 µM, 100% = cells with rucaparib alone",106% (inactive)
same,viability,"[6]; at 0.0781 µM, OCI-P5x cells, without rucaparib",81.9% (active)
same,viability,"[6]; at 0.313 µM, OCI-C5x cells, with rucaparib 10 µM, 100% = cells with rucaparib alone",122% (inactive)
same,viability,"[6]; at 0.313 µM, OCI-C5x cells, without rucaparib",106% (inactive)
same,viability,"[6]; at 0.313 µM, OCI-P5x cells, with rucaparib 20 µM, 100% = cells with rucaparib alone",97.2% (active)
same,viability,"[6]; at 0.313 µM, OCI-P5x cells, without rucaparib",89.8% (active)
same,viability,"[6]; at 1.25 µM, OCI-C5x cells, with rucaparib 10 µM, 100% = cells with rucaparib alone",126% (inactive)
same,viability,"[6]; at 1.25 µM, OCI-C5x cells, without rucaparib",111% (inactive)
same,viability,"[6]; at 1.25 µM, OCI-P5x cells, with rucaparib 20 µM, 100% = cells with rucaparib alone",96.3% (active)
same,viability,"[6]; at 1.25 µM, OCI-P5x cells, without rucaparib",84.5% (active)
same,viability,"[6]; at 5 µM, OCI-C5x cells, with rucaparib 10 µM, 100% = cells with rucaparib alone",114% (inactive)
same,viability,"[6]; at 5 µM, OCI-C5x cells, without rucaparib",120% (inactive)
same,viability,"[6]; at 5 µM, OCI-P5x cells, with rucaparib 20 µM, 100% = cells with rucaparib alone",89.2% (active)
same,viability,"[6]; at 5 µM, OCI-P5x cells, without rucaparib",83.9% (active)
same,z-score,[4],1.59 (inactive) and 0.305 (inactive)
CC(C)(C)c1cc(O)c(C(C)(C)C)cc1O,remaining activity,[1],129% (inactive)
same,fold change,[2]; [7],1.1 (inactive) and 0.907 (inactive)
same,fold change,[2]; [8],1.08 and 0.716
same,cell count,[2]; [9],1530 and 6190
same,cell count,[2]; [10],1390 and 6820
same,z-score,[4],-0.7 (inactive)
Clc1cccc(Nc2nnc(-c3ccccc3)c3ccccc23)c1,remaining activity,[1],100% (inactive)
same,fold change,[2]; [7],0.991 (inactive) and 0.925 (inactive)
same,fold change,[2]; [8],0.939 and 0.863
same,cell count,[2]; [9],1790 and 6180
same,cell count,[2]; [10],1810 and 6680
same,z-score,[4],-1.22 (inactive)
CC(C)(C)n1nc(-c2ccc(Cl)cc2)c2c(N)ncnc21,remaining activity,[1],92.2% (inactive)
same,fold change,[2]; [7],1.17 (inactive) and 0.851 (inactive) and 0.882 (inactive)
same,fold change,[2]; [8],0.727 and 0.97 and 0.665
same,cell count,[2]; [9],797 and 2420 and 4980
same,cell count,[2]; [10],682 and 2850 and 5640
same,z-score,[3]; [11],0.749 (inactive)
same,z-score,[3]; [12],-0.167
same,z-score,[4],1.28 (inactive)
O=C1C(SCCO)=C(SCCO)C(=O)c2ccccc21,remaining activity,[1],112% (inactive)
same,fold change,[2]; [7],1.25 (inactive) and 0.776 (inactive) and 0.848 (inactive)
same,fold change,[2]; [8],0.902 and 1.05 and 1.12
same,cell count,[2]; [9],1490 and 1050 and 1210
same,cell count,[2]; [10],1190 and 1350 and 1420
same,z-score,[4],-1.04 (inactive) and -0.82 (inactive)
O=S(=O)(c1cccc2c(Cl)cccc12)N1CCCNCC1,remaining activity,[1],97.3% (inactive)
same,fold change,[2]; [7],1.19 (inactive) and 0.923 (inactive) and 0.938 (inactive)
same,fold change,[2]; [8],1.59 and 1.07 and 1
same,cell count,[2]; [9],6430 and 3010 and 7700
same,cell count,[2]; [10],5390 and 3260 and 8210
same,z-score,[4],-0.995 (inactive) and -0.78 (inactive)
COc1cc(/C=C(\C#N)C(N)=O)cc(CSc2nc3ccccc3s2)c1O,remaining activity,[1],115% (inactive)
same,fold change,[2]; [7],0.859 (inactive) and 0.896 (inactive)
same,fold change,[2]; [8],1.08 and 1.29
same,cell count,[2]; [9],4790 and 8180
same,cell count,[2]; [10],5570 and 9130
same,z-score,[4],5.03 (active)
COC(=O)c1c(C)[nH]c(C)c1C(=O)c1ccccc1Cc1ccccc1,remaining activity,[1],110% (inactive)
same,fold change,[2]; [7],0.994 (inactive) and 1.2 (inactive) and 0.953 (inactive)
same,fold change,[2]; [8],0.778 and 0.775 and 0.777
same,cell count,[2]; [9],7970 and 5070 and 7630
same,cell count,[2]; [10],8020 and 4240 and 8010
same,z-score,[4],-0.58 (inactive) and -0.485 (inactive)
COc1ccc(CCN(C)CCc2ccc(OC)c(OC)c2)cc1OC,remaining activity,[1],104% (inactive)
same,fold change,[2]; [7],0.949 (inactive) and 0.925 (inactive) and 0.899 (inactive)
same,fold change,[2]; [8],1.08 and 1.5 and 0.778
same,cell count,[2]; [9],8830 and 6070 and 8850
same,cell count,[2]; [10],9310 and 6560 and 9840
same,z-score,[4],-0.285 (inactive) and -0.27 (inactive)
CCCCCCCC/C=C\CCCCCCCC(N)=O,remaining activity,[1],107% (inactive)
same,fold change,[2]; [7],0.955 (inactive) and 0.909 (inactive) and 1 (inactive)
same,fold change,[2]; [8],1.2 and 0.885 and 0.621
same,cell count,[2]; [9],5390 and 5900 and 8530
same,cell count,[2]; [10],5650 and 6490 and 8490
same,z-score,[4],-0.84 (inactive)
